# Paper PMC11066047
# How the values were obtained:
# [1] = target: ATP synthase subunit f, mitochondrial (UniProt Q06405); assay: cross-link between two proteins; cross-linking mass spectrometry
# [2] = target: 26S proteasome regulatory subunit RPN3 (UniProt P40016); assay: as above
# [3] = target: 26S proteasome regulatory subunit 8 homolog (UniProt Q01939); assay: as above
# [4] = target: 26S proteasome regulatory subunit 4 homolog (UniProt P40327); assay: as above
# [5] = target: Ribosome-associated molecular chaperone SSB1 (UniProt P11484); assay: cross-link between two proteins; affinity purification or IP with mass spectrometry; cross-linking mass spectrometry
# Sequence of Ribosome-associated molecular chaperone SSB1 (P11484 whole entry): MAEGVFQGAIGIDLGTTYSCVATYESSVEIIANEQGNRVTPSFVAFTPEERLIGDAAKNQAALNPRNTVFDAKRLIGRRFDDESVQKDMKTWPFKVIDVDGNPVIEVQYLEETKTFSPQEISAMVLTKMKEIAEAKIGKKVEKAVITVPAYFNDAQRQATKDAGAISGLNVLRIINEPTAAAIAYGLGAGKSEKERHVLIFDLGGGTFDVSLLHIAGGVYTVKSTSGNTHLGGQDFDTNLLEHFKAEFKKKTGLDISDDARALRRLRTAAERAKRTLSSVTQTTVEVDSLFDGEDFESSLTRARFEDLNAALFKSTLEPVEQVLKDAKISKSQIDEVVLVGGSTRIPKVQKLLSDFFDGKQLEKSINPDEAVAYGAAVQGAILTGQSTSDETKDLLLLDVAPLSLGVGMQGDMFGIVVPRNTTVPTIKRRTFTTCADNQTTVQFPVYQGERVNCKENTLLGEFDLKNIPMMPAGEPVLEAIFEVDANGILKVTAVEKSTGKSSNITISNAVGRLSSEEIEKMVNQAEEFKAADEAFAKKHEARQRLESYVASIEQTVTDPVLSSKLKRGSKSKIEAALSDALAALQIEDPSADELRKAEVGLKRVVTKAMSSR
# [6] = target: ATP-dependent molecular chaperone HSC82 (UniProt P15108); assay: as above
# [7] = target: ATP synthase subunit 4, mitochondrial (UniProt P05626); assay: cross-link between two proteins; cross-linking mass spectrometry
# Heat shock protein STI1 = Heat shock protein STI1 (UniProt P15705); assay: cross-link between two proteins; affinity purification or IP with mass spectrometry; cross-linking mass spectrometry
# [8] = target: ATP synthase subunit gamma, mitochondrial (UniProt P38077); assay: cross-link between two proteins; cross-linking mass spectrometry
# [9] = target: 26S proteasome subunit RPT4 (UniProt P53549); assay: as above
# Sequence of 26S proteasome subunit RPT4 (P53549 whole entry): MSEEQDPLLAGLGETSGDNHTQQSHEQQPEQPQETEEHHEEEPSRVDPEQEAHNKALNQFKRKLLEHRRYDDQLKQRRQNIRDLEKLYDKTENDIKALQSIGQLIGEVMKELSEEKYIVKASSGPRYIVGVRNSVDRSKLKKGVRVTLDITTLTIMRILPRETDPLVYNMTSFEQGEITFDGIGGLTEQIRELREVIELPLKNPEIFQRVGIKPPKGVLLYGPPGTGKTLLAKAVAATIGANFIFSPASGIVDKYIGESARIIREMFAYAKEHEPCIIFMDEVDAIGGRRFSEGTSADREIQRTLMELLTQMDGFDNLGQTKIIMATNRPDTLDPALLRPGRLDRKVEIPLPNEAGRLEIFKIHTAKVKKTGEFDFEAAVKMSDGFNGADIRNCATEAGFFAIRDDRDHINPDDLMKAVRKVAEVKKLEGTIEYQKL
# [10] = target: 26S proteasome regulatory subunit 7 homolog (UniProt P33299); assay: as above
# [11] = target: 26S proteasome regulatory subunit RPN9 (UniProt Q04062); assay: as above
# [12] = target: Large ribosomal subunit protein eL22A (UniProt P05749); assay: as above
# [13] = target: Large ribosomal subunit protein uL3 (UniProt P14126); assay: as above
# [14] = target: 26S proteasome regulatory subunit RPN8 (UniProt Q08723); assay: as above
# Sequence of 26S proteasome regulatory subunit RPN8 (Q08723 whole entry): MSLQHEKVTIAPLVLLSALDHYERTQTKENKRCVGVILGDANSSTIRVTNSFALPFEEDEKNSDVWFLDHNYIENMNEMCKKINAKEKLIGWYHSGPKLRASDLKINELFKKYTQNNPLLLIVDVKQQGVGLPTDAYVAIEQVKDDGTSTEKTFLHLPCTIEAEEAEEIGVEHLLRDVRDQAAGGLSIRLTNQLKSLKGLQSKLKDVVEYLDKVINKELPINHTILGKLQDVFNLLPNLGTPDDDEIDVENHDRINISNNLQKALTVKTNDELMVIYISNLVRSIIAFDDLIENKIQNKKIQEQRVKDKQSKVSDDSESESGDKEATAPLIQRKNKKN
# [15] = target: 26S proteasome regulatory subunit RPN7 (UniProt Q06103); assay: as above
# [16] = target: 26S proteasome regulatory subunit RPN2 (UniProt P32565); assay: as above
# [17] = target: ATP synthase subunit 5, mitochondrial (UniProt P09457); assay: as above
# [18] = target: ATP synthase subunit H, mitochondrial (UniProt Q12349); assay: as above
# [19] = target: ATP synthase subunit d, mitochondrial (UniProt P30902); assay: as above
# [20] = target: 2-isopropylmalate synthase 2, mitochondrial (UniProt Q12166); assay: as above
# Sequence of 2-isopropylmalate synthase 2, mitochondrial (Q12166 whole entry): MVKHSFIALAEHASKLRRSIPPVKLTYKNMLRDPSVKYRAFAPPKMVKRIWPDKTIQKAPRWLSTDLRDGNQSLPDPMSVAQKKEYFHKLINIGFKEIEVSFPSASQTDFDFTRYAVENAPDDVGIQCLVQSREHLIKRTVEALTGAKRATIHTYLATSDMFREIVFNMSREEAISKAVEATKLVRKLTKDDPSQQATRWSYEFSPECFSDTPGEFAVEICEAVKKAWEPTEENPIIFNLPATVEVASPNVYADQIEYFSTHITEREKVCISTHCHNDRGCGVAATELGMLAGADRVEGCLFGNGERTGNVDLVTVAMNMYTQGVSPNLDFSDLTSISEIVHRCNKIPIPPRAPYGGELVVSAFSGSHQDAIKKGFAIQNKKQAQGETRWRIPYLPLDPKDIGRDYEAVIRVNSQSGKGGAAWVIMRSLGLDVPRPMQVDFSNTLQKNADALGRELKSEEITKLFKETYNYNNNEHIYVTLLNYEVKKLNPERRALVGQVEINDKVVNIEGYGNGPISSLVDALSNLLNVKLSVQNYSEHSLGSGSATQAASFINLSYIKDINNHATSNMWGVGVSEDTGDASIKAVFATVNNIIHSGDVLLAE
# [21] = target: ATP-dependent RNA helicase HAS1 (UniProt Q03532); assay: as above
# Sequence of ATP-dependent RNA helicase HAS1 (Q03532 whole entry): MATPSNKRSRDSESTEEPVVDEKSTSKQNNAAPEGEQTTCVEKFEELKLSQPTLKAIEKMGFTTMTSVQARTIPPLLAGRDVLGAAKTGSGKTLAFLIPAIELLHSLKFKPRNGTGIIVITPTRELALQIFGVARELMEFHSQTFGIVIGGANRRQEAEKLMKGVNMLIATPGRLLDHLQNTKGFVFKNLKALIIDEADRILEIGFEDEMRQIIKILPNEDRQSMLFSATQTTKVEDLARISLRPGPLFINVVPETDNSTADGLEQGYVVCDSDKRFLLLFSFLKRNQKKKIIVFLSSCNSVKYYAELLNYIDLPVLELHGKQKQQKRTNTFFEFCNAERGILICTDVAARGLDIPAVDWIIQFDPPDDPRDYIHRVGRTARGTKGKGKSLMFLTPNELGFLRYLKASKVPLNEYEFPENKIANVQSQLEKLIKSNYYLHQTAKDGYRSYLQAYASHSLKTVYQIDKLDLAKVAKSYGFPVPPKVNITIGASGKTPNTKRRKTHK
# [22] = target: ATP synthase subunit K, mitochondrial (UniProt P81451); assay: as above
# [23] = target: Protein transport protein SSS1 (UniProt P35179); assay: cross-link between two proteins; affinity purification or IP with mass spectrometry; cross-linking mass spectrometry
# [24] = target: ATP-dependent RNA helicase DBP10 (UniProt Q12389); assay: cross-link between two proteins; cross-linking mass spectrometry
# Elongation factor 3A = Elongation factor 3A (UniProt P16521); assay: cross-link between two proteins; affinity purification or IP with mass spectrometry; cross-linking mass spectrometry
# [25] = target: Heat shock protein homolog SSE1 (UniProt P32589); assay: cross-link between two proteins
# [26] = target: Heat shock protein homolog SSE2 (UniProt P32590); assay: cross-link between two proteins; affinity purification or IP with mass spectrometry; cross-linking mass spectrometry
# [27] = target: Large ribosomal subunit protein eL21A (UniProt Q02753); assay: as above
# [28] = target: Large ribosomal subunit protein eL8B (UniProt P29453); assay: as above
# [29] = target: Large ribosomal subunit protein uL24B (UniProt P53221); assay: as above
# Sequence of Large ribosomal subunit protein uL24B (P53221 whole entry): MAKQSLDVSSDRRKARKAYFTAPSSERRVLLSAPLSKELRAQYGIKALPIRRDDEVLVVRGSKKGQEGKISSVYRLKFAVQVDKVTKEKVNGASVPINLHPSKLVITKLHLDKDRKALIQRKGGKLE
# [30] = target: Signal transduction protein MDG1 (UniProt P53885); assay: as above
# [31] = target: Small ribosomal subunit protein eS1B (UniProt P23248); assay: as above
# [32] = target: Small ribosomal subunit protein uS10 (UniProt P38701); assay: as above
# [33] = target: Small ribosomal subunit protein uS11B (UniProt P39516); assay: as above
# [34] = target: Large ribosomal subunit protein eL13B (UniProt P40212); assay: cross-link between two proteins; cross-linking mass spectrometry
# [35] = target: Casein kinase II subunit beta (UniProt P43639); assay: as above
# [36] = target: Casein kinase II subunit beta' (UniProt P38930); assay: as above
# [37] = target: Cytochrome b-c1 complex subunit 10, mitochondrial (UniProt P37299); assay: as above
# [38] = target: Cytochrome b-c1 complex subunit 2, mitochondrial (UniProt P07257); assay: as above
# [39] = target: Cytochrome c oxidase subunit 12, mitochondrial (UniProt Q01519); assay: as above
# [40] = target: Cytochrome c oxidase subunit 5A, mitochondrial (UniProt P00424); assay: as above
# [41] = target: Cytochrome c oxidase subunit 6, mitochondrial (UniProt P00427); assay: as above
# [42] = target: DNA-directed RNA polymerase II subunit RPB11 (UniProt P38902); assay: as above
# [43] = target: DNA-directed RNA polymerases I, II, and III subunit RPABC5 (UniProt P22139); assay: as above
# Sequence of DNA-directed RNA polymerases I, II, and III subunit RPABC5 (P22139 whole entry): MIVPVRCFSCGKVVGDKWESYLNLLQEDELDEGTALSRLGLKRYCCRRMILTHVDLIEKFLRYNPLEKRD
# FK506-binding protein 4 = FK506-binding protein 4 (UniProt Q06205); assay: as above
# [44] = target: H/ACA ribonucleoprotein complex subunit NOP10 (UniProt Q6Q547); assay: cross-link between two proteins
# Sequence of Ribosome-associated molecular chaperone SSB1, P11484 (P11484 whole entry): as the sequence (P11484 whole entry) above
# Sequence of 26S proteasome regulatory subunit RPN3 (P40016 whole entry): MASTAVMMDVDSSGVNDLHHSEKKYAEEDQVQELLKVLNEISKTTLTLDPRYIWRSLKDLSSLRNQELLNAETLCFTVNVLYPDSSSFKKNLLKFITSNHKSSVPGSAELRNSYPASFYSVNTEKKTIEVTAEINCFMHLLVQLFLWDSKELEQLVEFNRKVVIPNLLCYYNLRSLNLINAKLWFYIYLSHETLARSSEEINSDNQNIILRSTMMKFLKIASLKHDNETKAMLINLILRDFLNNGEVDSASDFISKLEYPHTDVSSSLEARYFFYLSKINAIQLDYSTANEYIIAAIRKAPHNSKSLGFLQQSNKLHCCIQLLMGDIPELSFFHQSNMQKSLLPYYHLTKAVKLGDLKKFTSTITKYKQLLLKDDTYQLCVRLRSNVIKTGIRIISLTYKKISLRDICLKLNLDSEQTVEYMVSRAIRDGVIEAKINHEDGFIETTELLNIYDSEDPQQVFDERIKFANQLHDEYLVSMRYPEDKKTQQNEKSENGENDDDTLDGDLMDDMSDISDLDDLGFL
# Sequence of 26S proteasome regulatory subunit 8 homolog (Q01939 whole entry): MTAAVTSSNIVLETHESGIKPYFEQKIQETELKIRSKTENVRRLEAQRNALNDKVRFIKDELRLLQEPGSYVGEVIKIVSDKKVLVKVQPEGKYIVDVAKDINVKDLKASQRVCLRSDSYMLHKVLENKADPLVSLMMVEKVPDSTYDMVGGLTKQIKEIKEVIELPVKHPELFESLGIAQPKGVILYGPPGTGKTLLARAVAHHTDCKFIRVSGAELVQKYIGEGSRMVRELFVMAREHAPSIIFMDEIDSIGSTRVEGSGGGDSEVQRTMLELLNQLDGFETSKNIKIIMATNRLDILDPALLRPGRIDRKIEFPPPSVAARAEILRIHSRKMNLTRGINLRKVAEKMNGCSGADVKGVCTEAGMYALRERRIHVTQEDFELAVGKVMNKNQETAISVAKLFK
# Sequence of 26S proteasome regulatory subunit 4 homolog (P40327 whole entry): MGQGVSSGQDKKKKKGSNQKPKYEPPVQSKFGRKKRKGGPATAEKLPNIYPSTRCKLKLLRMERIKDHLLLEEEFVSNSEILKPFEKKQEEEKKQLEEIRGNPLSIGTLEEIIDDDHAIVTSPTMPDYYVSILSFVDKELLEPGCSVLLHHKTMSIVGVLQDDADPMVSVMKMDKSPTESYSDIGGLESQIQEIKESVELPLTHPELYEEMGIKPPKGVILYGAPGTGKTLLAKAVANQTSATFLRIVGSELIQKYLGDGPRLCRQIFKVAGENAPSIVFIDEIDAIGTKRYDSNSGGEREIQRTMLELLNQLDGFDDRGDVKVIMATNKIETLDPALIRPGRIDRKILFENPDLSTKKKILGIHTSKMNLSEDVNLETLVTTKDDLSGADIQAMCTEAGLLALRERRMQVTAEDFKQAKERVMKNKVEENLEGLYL
# Sequence of Nucleolar protein 16, P40007 (P40007 whole entry): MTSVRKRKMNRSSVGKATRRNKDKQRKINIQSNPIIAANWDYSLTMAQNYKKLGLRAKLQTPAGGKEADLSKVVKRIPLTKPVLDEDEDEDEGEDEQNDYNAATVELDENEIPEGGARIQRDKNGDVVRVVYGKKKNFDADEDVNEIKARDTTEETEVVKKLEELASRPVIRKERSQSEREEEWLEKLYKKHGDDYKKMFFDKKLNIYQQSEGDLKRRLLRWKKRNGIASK
substance,measurement,setting,value
"ATP synthase subunit d, mitochondrial, P30902",listed as a hit,[1],yes
"Heat shock protein STI1, P15705",listed as a hit,[2],yes
"26S proteasome regulatory subunit 4 homolog, P40327",listed as a hit,[3],yes
"26S proteasome regulatory subunit 7 homolog, P33299",listed as a hit,[4],yes
"Heat shock protein SSA2, P10592",listed as a hit,[5],yes
"ATP-dependent molecular chaperone HSP82, P02829",listed as a hit,[6],yes
"ATP synthase subunit beta, mitochondrial, P00830",listed as a hit,[7],yes
"ATP-dependent molecular chaperone HSC82, P15108",listed as a hit,Heat shock protein STI1,yes
"26S proteasome regulatory subunit RPN12, P32496",listed as a hit,[2],yes
"ATP synthase subunit epsilon, mitochondrial, P21306",listed as a hit,[8],yes
"26S proteasome regulatory subunit RPN2, P32565",listed as a hit,[4],yes
same,listed as a hit,[3],yes
same,listed as a hit,[2],yes
"26S proteasome regulatory subunit 6B homolog, P33298",listed as a hit,[2],yes
same,listed as a hit,[9],yes
"26S proteasome regulatory subunit 6A, P33297",listed as a hit,[4],yes
same,listed as a hit,[10],yes
same,listed as a hit,[11],yes
"Polyadenylate-binding protein, cytoplasmic and nuclear, P04147",listed as a hit,[5],yes
"Large ribosomal subunit protein eL24A, P04449",listed as a hit,[12],yes
same,listed as a hit,[13],yes
same,listed as a hit,[5],yes
"Ubiquitin C-terminal hydrolase RPN11, P43588",listed as a hit,[3],yes
same,listed as a hit,[14],yes
same,listed as a hit,[9],yes
"26S proteasome complex subunit SEM1, O94742",listed as a hit,[15],yes
"26S proteasome regulatory subunit RPN13, O13563",listed as a hit,[16],yes
"ATP synthase subunit 4, mitochondrial, P05626",listed as a hit,[17],yes
same,listed as a hit,[18],yes
same,listed as a hit,[19],yes
"Large ribosomal subunit protein uL29B, P0CX85",listed as a hit,[5],yes
"Enolase 1, P00924",listed as a hit,[5],yes
"2-isopropylmalate synthase, P06208",listed as a hit,[20],yes
"Proteasome-interacting protein CIC1, P38779",listed as a hit,[21],yes
"ATP synthase subunit e, mitochondrial, P81449",listed as a hit,[22],yes
"26S proteasome regulatory subunit RPN10, P38886",listed as a hit,[14],yes
"Protein transport protein SEC61, P32915",listed as a hit,[23],yes
"Ribosome biogenesis protein NSA2, P40078",listed as a hit,[24],yes
"Ribosome-associated molecular chaperone SSB1, P11484",listed as a hit,Elongation factor 3A,yes
same,listed as a hit,[25],yes
same,listed as a hit,[26],yes
same,listed as a hit,[27],yes
same,listed as a hit,[28],yes
same,listed as a hit,[29],yes
same,listed as a hit,[30],yes
same,listed as a hit,[31],yes
same,listed as a hit,[32],yes
same,listed as a hit,[33],yes
"Nucleolar protein 16, P40007",listed as a hit,[21],yes
same,listed as a hit,[34],yes
"Casein kinase II subunit alpha, P15790",listed as a hit,[35],yes
"Casein kinase II subunit alpha', P19454",listed as a hit,[36],yes
"Cytochrome b-c1 complex subunit 2, mitochondrial, P07257",listed as a hit,[37],yes
"Cytochrome b-c1 complex subunit 1, mitochondrial, P07256",listed as a hit,[38],yes
"Respiratory supercomplex factor 2, mitochondrial, P53721",listed as a hit,[39],yes
"Cytochrome b-c1 complex subunit 6, mitochondrial, P00127",listed as a hit,[40],yes
"Cytochrome c oxidase subunit 5A, mitochondrial, P00424",listed as a hit,[41],yes
"DNA-directed RNA polymerase II subunit RPB3, P16370",listed as a hit,[42],yes
same,listed as a hit,[43],yes
"DNA-directed RNA polymerase II subunit RPB2, P08518",listed as a hit,[43],yes
"25S rRNA (cytosine(2870)-C(5))-methyltransferase, P40991",listed as a hit,FK506-binding protein 4,yes
"H/ACA ribonucleoprotein complex subunit CBF5, P33322",listed as a hit,[44],yes
